These results are taken from the supplement of paper PMC9844399.

Molecules are shown by their SMILES. Where a name gives a salt, the structure may show the parent alone. Unmarked numbers belong to inactive results.
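Further: High-content confocal imaging of branched-DNA amplified FISH in 384-well plates, Hoechst-defined nuclei, score is well value minus plate DMSO median over DMSO robust SD, four wells per compound.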

For this assay, the system named is HeLa. Briefly: MALAT1 nuclear FISH intensity, robust Z-score vs DMSO; higher = more nuclear MALAT1 lncRNA, active = -3 or less. Conditions: 10 µM; 6 h.
Turning to `C[C@H]1C(=O)O[C@@H]2CCN3CC=C(COC(=O)[C@](C)(O)[C@]1(C)O)[C@H]23` [Monocrotaline], the “MALAT1 nuclear FISH intensity” value was -0.947.
As for `COc1cccc2c1cc([N+](=O)[O-])c1c(C(=O)O)cc3c(c12)OCO3` [Aristolochic acid], the “MALAT1 nuclear FISH intensity” value is -1.95.
Regarding `CN1C[C@H](C(=O)N[C@]2(C)O[C@@]3(O)[C@@H]4CCCN4C(=O)[C@H](Cc4ccccc4)N3C2=O)C[C@@H]2c3cccc4[nH]cc(c34)C[C@H]21` [Dihydroergotamine Mesylate], the “MALAT1 nuclear FISH intensity” value is 0.518.
`CCCCC/C=C\C/C=C\C/C=C\C/C=C\CCCC(=O)NCc1ccc(O)c(OC)c1` [Arvanil]: the “MALAT1 nuclear FISH intensity” value was -0.793.
Take `O=C(Nc1ccccc1)N(Cc1ccc(Cl)cc1)C1CCCC1` [Pencycuron]: the “MALAT1 nuclear FISH intensity” value is -0.114.
In the case of `CC(C)N(CCC(C(N)=O)(c1ccccc1)c1ccccn1)C(C)C` (centres undefined) [Disopyramide] it was -1.18; in that of `O=C1Nc2ccc(Cl)cc2C(c2ccccc2)=NC1O` (centres undefined) [Oxazepam], -0.235; in that of `CC(=O)C1=C(O)[C@@H]2[C@H]3c4c[nH]c5cccc(c45)C[C@H]3C(C)(C)N2C1=O` [Cyclopiazonic acid], 1.94.
As for `O=P1(N(CCCl)CCCl)NCCCO1` (centres undefined) [Cyclophosphamide], the “MALAT1 nuclear FISH intensity” value is -0.555.
As to `O[C@H]1[C@H](O)[C@@H](O)CN2CC[C@H](O)[C@H]12` [Castanospermine], the “MALAT1 nuclear FISH intensity” value is -1.1.
On to `CC(C)[C@@H]1NC(=O)[C@H](C)OC(=O)[C@@H](C(C)C)NC(=O)[C@@H](C(C)C)OC(=O)[C@H](C(C)C)NC(=O)[C@H](C)OC(=O)[C@@H](C(C)C)NC(=O)[C@@H](C(C)C)OC(=O)[C@H](C(C)C)NC(=O)[C@H](C)OC(=O)[C@@H](C(C)C)NC(=O)[C@@H](C(C)C)OC1=O` [Valinomycin], for which the “MALAT1 nuclear FISH intensity” value was -0.197.
As for `c1ccc2c(c1)[I+]c1ccccc1-2` [Diphenyleneiodonium], the “MALAT1 nuclear FISH intensity” value was -4.24 (active).
As for `CC(C)n1cc2c3c(cccc31)C1C[C@@H](C(=O)N[C@H]3CCC[C@H]3O)CN(C)[C@@H]1C2` (some centres undefined), the “MALAT1 nuclear FISH intensity” value is -0.281.
With `CO/C1=C\C(C)=C\[C@@H](C)[C@@H](O)[C@@H](C)C/C(C)=C/C=C/[C@H](OC)[C@@H]([C@@H](C)[C@@H](O)[C@H](C)[C@@]2(O)C[C@@H](O)[C@H](C)[C@@H](C(C)C)O2)OC1=O` [Bafilomycin A1], the “MALAT1 nuclear FISH intensity” value was -1.34.
In the case of `COC(=O)[C@@H](N)CCCNC(=N)N[N+](=O)[O-]`, the “MALAT1 nuclear FISH intensity” value was -1.97.
As for `O=C(NCCN1CCC2(CC1)C(=O)NCN2c1cccc(F)c1)c1ccc2ccccc2c1`, the “MALAT1 nuclear FISH intensity” value is -1.49.
For the compound `COC[C@H]1OC(=O)c2coc3c2[C@@]1(C)C1=C(C3=O)[C@@H]2CCC(=O)[C@@]2(C)C[C@H]1OC(C)=O` [Wortmannin], the “MALAT1 nuclear FISH intensity” value was -1.8.
With `CCCCCCCCCCCCCC(=O)O[C@@H]1[C@@H](C)[C@@]2(O)[C@@H](C=C(CO)C[C@]3(O)C(=O)C(C)=C[C@@H]23)[C@@H]2C(C)(C)[C@]12OC(C)=O` [Phorbol 12-myristate 13-acetate], the “MALAT1 nuclear FISH intensity” value is 1.8.
The figure for `C=C(C)[C@H]1O[C@H]2CC[C@@]3(C)[C@@](O)(CC[C@H]4[C@@H]5OC(C)(C)[C@H]6C[C@@H]7C(=C)Cc8c(Cl)cc9[nH]c(c5c9c8[C@@]76O)[C@@]43C)[C@@]23O[C@H]3[C@H]1O` [Penitrem A] is -1.18; for `O=C1CC[C@@]2(O)[C@H]3Cc4ccc(O)c5c4[C@@]2(CCN3CC2CC2)[C@H]1O5` it is -0.832.
In the case of `CN1C(=O)C(O)N=C(c2ccccc2)c2cc(Cl)ccc21` (centres undefined) [Temazepam] it was -0.814; in that of `O=C1CSC(c2ccccc2Cl)c2cc(Cl)ccc2N1` (centres undefined), -1.48; in that of `COC(=O)Nc1nc2ccccc2[nH]1` [Carbendazim], -1.37.
As for `C[C@H](CCC(=O)O)C[C@H](C)C[C@H](C)C(=O)/C=C(\O)[C@H](C)C[C@H](C)C/C=C/[C@@H](C)[C@@H](O)[C@@H](C)[C@@H](O)C[C@@H]1CC[C@@](C)([C@H]2CC[C@@](C)([C@@H](C)O)O2)O1`, the “MALAT1 nuclear FISH intensity” value is -1.36.
Regarding `COc1ccc(C(CN(C)C)C2(O)CCCCC2)cc1` (centres undefined), the “MALAT1 nuclear FISH intensity” value is -0.701.
In the case of `N#C/C(=C\c1ccc(O)c(O)c1)C(N)=S` [AG213 (Tyrphostin 47)] it was -0.492; in that of `C[C@@H](CN1CCC(n2c(=O)[nH]c3cc(Br)ccc32)CC1)NC(=O)[C@@H]1C[C@H]1c1ccccc1`, -0.293; in that of `CCCCCCC(=O)O[C@H]1CC[C@H]2[C@@H]3CCC4=CC(=O)CC[C@]4(C)[C@H]3CC[C@]12C` [Testosterone Enanthate], 0.416.
On to `COC(=O)[C@@]1(O)C[C@H]2O[C@]1(C)n1c3ccccc3c3c4c(c5c6ccccc6n2c5c31)C(=O)NC4`, for which the “MALAT1 nuclear FISH intensity” value is 0.291.
Turning to `C[C@H](N)C(=O)N[C@@H](C)C(=O)N[C@@H](Cc1ccccc1)C(=O)CCl`, the “MALAT1 nuclear FISH intensity” value is 0.276.
Consider `C=C(C)[C@H]1Cc2c(ccc3c2O[C@@H]2COc4cc(OC)c(OC)cc4[C@@H]2C3=O)O1` [Rotenone], for which the “MALAT1 nuclear FISH intensity” value was -0.366.
The figure for `CCOC(=O)CN1C(=O)CC(C[C@@H](O)C2C[C@@H](C)C[C@H](C)C2=O)CC1=O` (some centres undefined) [Cycloheximide-N-ethylethanoate] is -0.0786; for `CCCCC/C=C\CC1OC1CCCCCCCC(=O)O` (centres undefined) [Leukotoxin A (9,10-EODE)] it is -0.766.
Regarding `NCC1(CC(=O)O)CCCCC1` [Gabapentin], the “MALAT1 nuclear FISH intensity” value is 0.161.
With `C[C@@H]1C[C@@H]([C@H](O)CC2CC(=O)NC(=O)C2)C(=O)[C@@H](C)C1` [Cycloheximide], the “MALAT1 nuclear FISH intensity” value is 4.45.
The figure for `C[N+]1(C)CCCC(OC(=O)C(O)(c2ccccc2)c2ccccc2)C1` (centres undefined) [Mepenzolate Bromide] is 0.47; for `COc1cc2c(c3oc(=O)c4c(c13)CCOC4=O)[C@@H]1C=CO[C@@H]1O2` [Aflatoxin G1] it is 0.611; for `CO[C@H](C/C=C\C=C\CC/C=C/C[C@H](C)/C=C/C(=C\C(=O)O)CC(=O)O)/C(C)=C\C=C(/C)C(=O)O` [Bongkrekic acid] it is 1.49.
Consider `Oc1ccc2c3c1O[C@H]1[C@@H](O)CC[C@@]4(O)[C@@H](C2)N(CC2CCC2)CC[C@]314`, for which the “MALAT1 nuclear FISH intensity” value was -0.361.
